Data on five compounds can be found in PubChem BioAssay.

Assay [1] deals with PRMT1 (protein arginine N-methyltransferase 1). The assay is described as follows: small molecules binding arginine methyltransferase PRMT1 – biochemical, small-molecule microarray, 635 nm fluorescence, primary screen (AID 1088).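 Also: binding of Prmt1 protein to compounds spotted on small-molecule microarray slides.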 The settings on record: higher = more signal.
Assay [2] is described as follows: growth effects on S. cerevisiae YJM789 – YJM789 clinical isolate, OD600, 24 h, basal, primary screen (AID 1089).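 Also: growth of clinical yeast isolate S. cerevisiae YJM 789 seeded 1000 cells per well; test concentration not given here.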 The conditions noted are these: higher = more signal, called active from +8 up or from −8 down.
Assay [3] can be described thus: S. pombe growth modifiers, basal conditions – strain 972, OD600, 24 h, no modulator, primary screen (AID 1090).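 Also: basal condition with compound alone and no growth modifier present; test concentration not given here.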 The settings on record: S. pombe 972 growth, higher = more signal, called active from +8 up or from −8 down.
Assay [4] in a line: budding yeast growth modifiers under rapamycin – strain BY4716, OD600, 96 h, primary screen (AID 1091). Also: test concentration not given here. The settings on record: S. cerevisiae BY4716 + rapamycin, higher = more signal, called active from +8 up or from −8 down.
Assay [5] concerns the target Torsin-1A-interacting protein 2 (Homo sapiens) (UniProt Q8NFQ8). Description: small molecules binding lysate-expressed LULL1 – cell lysate, human LULL1 lysate, 635/667 nm fluorescence, primary screen (AID 1092).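 Also: probe is lysate of COS7 cells overexpressing human LULL1; score merges per-feature 667 nm fluorescence with signal-to-noise.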 The conditions noted are these: small-molecule microarray, hLULL1 lysate binding, 635 nm fluorescence; higher = more signal.
A short description of assay [6]: optical density change of DRC41 E. coli – strain DRC41, OD650, 24 h, E. coli filamentation project, primary screen (AID 1093).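 Also: MC1000 strain lacking acrAB efflux and sulA so SOS filamentation is blocked; test concentration not given here.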 The settings on record: E. coli DRC41 growth, higher = more signal, called active from +8 up or from −8 down.
Assay [7] can be described thus: probe aLefty2 binding to arrayed compounds – biochemical, biotinylated probe, 635/667 nm fluorescence, primary screen (AID 1094).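 Also: score merges spot fluorescence near 667 nm with spot signal-to-noise ratio.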 The conditions noted are these: small-molecule microarray, higher = more signal.
The subject of assay [8] is Noggin (protein binding on small-molecule microarray). Description: small molecules binding Noggin protein – biochemical, 635/667 nm fluorescence, primary screen (AID 1095).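 Also: score merges 667 nm feature fluorescence with signal to noise over triplicate slides.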 The conditions noted are these: 635 nm fluorescence, higher = more signal.
Assay [9] has as its target Neurogenic locus notch homolog protein 3 (Homo sapiens) (UniProt Q9UM47). The assay is described as follows: small molecules binding NOTCH3 protein – biochemical, 635/667 nm fluorescence, primary screen (AID 1096). The settings on record: small-molecule microarray, 635 nm fluorescence, higher = more signal.
Assay [10] can be described thus: probe aEGFR binding to arrayed compounds – biochemical, biotinylated probe, 635/667 nm fluorescence, primary screen (AID 1097).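 Also: probe is a biotinylated anti-EGFR antibody binding compounds printed on slides; score combines fluorescence near 667 nm and signal to noise of each spot.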 The settings on record: small-molecule microarray, higher = more signal.
For assay [11], the system named is Plasmodium falciparum Sir2 (PF13_0152, Sir2A). The assay is described as follows: Plasmodium falciparum Sir2A binding compounds – biochemical, small-molecule microarray, 635 nm fluorescence, primary screen (AID 1098).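 Also: score merges spot fluorescence intensity with its signal-to-noise ratio.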 The conditions noted are these: fluorescence 635 nm, higher = more signal.
A short description of assay [12]: probe aDKK1 binding to arrayed compounds – biochemical, biotinylated probe, 635/667 nm fluorescence, primary screen (AID 1099).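 Also: score merges 667nm spot fluorescence with signal to noise across triplicate slides; reference of the scale not given here.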 The conditions noted are these: small-molecule microarray, higher = more signal.
A short description of assay [13]: probe aCHRDL2 binding to arrayed compounds – biochemical, biotinylated probe, 635/667 nm fluorescence, primary screen (AID 1100). The settings on record: small-molecule microarray, higher = more signal.
Assay [14] is described as follows: change in splice reporter luminescence, either direction, cell-based, HEK293, spliceosome inhibition project, primary screen (AID 1101).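 Also: HEK293 cells carrying a splicing-competent luciferase reporter gene; test concentration not given here.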 The settings on record: HEK293 splicing luciferase reporter, 24 h, higher = more signal, called active from +8 up or from −8 down. In general terms: In a reporter assay the amount or activity of a reporter protein is the signal.

The target of assay [15] is Fibroblast growth factor 10 (Homo sapiens) (UniProt O15520). Description: compounds binding fibroblast growth factor 10 – biochemical, small-molecule microarray, 635 nm fluorescence, primary screen (AID 1102). The conditions noted are these: FGF10 binding, fluorescence 635 nm, higher = more signal.
Chain of Fibroblast growth factor 10 (Homo sapiens) (O15520 whole entry, looked up): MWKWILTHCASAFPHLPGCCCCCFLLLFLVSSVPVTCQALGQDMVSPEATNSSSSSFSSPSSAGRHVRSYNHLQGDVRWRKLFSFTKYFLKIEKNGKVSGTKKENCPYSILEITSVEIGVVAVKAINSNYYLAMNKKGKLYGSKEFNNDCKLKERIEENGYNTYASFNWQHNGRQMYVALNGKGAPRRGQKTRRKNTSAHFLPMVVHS
The test system of assay [16] is glycogen synthase kinase-3 (GSK3A per assay name; protocol says GSK3B). The assay is described as follows: compounds binding glycogen synthase kinase-3 – biochemical, small-molecule microarray, 635 nm fluorescence, GSK3A, primary screen (AID 1103). Also: the record names both GSK3A and GSK3B. The conditions noted are these: fluorescence 635 nm, higher = more signal.
Assay [17] addresses Epidermal growth factor receptor (Homo sapiens) (UniProt P00533). Description: compounds binding epidermal growth factor receptor – biochemical, small-molecule microarray, 635 nm fluorescence, primary screen (AID 1104).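 Also: score merges 667 nm emission intensity with spot signal to noise over triplicate slides.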 The conditions noted are these: EGFR binding, higher = more signal.
For assay [18], the target named is Follistatin-related protein 3 (Homo sapiens) (UniProt O95633). Description: compounds binding follistatin-related protein 3 – biochemical, small-molecule microarray, 635 nm fluorescence, primary screen (AID 1105).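 Also: score merges emission near 667 nm and signal to noise per printed spot across three slides.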 The conditions noted are these: FSTL3 binding, higher = more signal.
Chain of Follistatin-related protein 3 (Homo sapiens) (O95633 whole entry, looked up): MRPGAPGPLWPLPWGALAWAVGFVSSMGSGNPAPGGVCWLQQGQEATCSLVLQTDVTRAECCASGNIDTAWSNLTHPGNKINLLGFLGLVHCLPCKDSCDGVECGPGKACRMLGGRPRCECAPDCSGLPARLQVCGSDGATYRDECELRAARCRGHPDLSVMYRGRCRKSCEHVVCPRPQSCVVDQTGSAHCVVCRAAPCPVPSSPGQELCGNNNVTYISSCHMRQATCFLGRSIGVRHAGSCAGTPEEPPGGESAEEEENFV
The target of assay [19] is Dickkopf-related protein 1 (Homo sapiens) (UniProt O94907). The assay is described as follows: small molecules binding DKK1 protein – biochemical, small-molecule microarray, 635 nm fluorescence scan, primary screen (AID 1106).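 Also: score merges emission near 667 nm with signal to noise over three replicate slides.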 The conditions noted are these: higher = more signal.
Chain of Dickkopf-related protein 1 (Homo sapiens) (O94907 whole entry, looked up): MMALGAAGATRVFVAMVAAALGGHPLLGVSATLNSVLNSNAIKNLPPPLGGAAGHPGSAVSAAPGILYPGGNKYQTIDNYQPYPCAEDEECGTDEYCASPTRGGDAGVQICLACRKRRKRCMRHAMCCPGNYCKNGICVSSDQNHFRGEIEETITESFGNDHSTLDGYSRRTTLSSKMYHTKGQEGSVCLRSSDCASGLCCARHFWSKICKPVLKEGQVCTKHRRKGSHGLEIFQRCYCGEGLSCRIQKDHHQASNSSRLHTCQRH
Assay [20] has as its system Inhibin beta A chain (activin A). Description: small molecules binding activin A – biochemical, small-molecule microarray, 635 nm fluorescence scan, primary screen (AID 1107).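 Also: mouse activin A protein probed at 4.33 µg/mL on printed slides; score merges bound-protein fluorescence near 667 nm with spot signal-to-noise.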 The conditions noted are these: INHBA, higher = more signal.

Activity calls are given as the source filed them.

Chain of Torsin-1A-interacting protein 2 (Homo sapiens) (Q8NFQ8 whole entry, looked up): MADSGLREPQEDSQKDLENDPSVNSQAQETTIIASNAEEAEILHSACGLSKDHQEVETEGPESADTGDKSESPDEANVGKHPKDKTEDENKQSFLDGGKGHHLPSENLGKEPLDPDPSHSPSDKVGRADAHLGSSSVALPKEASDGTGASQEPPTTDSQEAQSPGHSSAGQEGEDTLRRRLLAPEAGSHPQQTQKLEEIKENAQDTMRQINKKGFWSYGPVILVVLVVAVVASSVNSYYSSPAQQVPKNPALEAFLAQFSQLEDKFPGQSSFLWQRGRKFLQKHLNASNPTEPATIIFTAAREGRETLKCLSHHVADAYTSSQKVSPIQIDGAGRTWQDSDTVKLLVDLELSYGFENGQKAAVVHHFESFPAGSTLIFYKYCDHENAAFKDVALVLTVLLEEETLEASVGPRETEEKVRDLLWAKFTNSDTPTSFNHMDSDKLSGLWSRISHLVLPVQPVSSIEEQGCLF
Chain of Epidermal growth factor receptor (Homo sapiens) (P00533 whole entry, looked up): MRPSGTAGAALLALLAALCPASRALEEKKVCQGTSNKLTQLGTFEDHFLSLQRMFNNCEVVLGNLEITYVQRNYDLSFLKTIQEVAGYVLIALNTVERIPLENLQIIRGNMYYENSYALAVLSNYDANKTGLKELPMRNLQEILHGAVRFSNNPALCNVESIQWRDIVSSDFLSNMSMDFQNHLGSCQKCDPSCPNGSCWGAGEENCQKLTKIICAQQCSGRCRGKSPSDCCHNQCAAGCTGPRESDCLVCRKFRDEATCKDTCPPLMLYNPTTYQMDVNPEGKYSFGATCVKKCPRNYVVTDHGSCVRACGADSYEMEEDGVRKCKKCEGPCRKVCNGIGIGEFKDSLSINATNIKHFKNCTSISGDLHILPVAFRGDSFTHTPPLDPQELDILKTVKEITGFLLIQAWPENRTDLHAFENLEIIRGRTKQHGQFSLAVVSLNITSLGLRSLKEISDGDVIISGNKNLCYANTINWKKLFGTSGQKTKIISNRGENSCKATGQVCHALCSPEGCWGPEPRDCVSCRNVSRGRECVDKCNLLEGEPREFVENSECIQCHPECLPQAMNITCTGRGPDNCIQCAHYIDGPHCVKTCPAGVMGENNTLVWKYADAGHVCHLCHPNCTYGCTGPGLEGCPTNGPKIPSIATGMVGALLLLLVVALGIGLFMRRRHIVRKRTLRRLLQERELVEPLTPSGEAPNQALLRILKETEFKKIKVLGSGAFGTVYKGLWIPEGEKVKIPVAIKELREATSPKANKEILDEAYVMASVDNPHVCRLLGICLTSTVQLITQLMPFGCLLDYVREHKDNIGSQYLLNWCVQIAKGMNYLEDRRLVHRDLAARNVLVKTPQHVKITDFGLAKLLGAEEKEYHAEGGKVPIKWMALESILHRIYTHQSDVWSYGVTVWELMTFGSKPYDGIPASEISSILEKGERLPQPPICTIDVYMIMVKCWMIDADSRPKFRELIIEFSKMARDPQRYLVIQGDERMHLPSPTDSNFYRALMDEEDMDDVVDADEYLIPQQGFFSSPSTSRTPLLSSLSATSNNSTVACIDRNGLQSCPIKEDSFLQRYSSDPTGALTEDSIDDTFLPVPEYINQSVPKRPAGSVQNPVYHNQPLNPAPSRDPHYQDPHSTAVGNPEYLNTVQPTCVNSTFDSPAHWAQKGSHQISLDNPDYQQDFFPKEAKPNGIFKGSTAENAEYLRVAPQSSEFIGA
Chain of Neurogenic locus notch homolog protein 3 (Homo sapiens) (Q9UM47 whole entry, looked up): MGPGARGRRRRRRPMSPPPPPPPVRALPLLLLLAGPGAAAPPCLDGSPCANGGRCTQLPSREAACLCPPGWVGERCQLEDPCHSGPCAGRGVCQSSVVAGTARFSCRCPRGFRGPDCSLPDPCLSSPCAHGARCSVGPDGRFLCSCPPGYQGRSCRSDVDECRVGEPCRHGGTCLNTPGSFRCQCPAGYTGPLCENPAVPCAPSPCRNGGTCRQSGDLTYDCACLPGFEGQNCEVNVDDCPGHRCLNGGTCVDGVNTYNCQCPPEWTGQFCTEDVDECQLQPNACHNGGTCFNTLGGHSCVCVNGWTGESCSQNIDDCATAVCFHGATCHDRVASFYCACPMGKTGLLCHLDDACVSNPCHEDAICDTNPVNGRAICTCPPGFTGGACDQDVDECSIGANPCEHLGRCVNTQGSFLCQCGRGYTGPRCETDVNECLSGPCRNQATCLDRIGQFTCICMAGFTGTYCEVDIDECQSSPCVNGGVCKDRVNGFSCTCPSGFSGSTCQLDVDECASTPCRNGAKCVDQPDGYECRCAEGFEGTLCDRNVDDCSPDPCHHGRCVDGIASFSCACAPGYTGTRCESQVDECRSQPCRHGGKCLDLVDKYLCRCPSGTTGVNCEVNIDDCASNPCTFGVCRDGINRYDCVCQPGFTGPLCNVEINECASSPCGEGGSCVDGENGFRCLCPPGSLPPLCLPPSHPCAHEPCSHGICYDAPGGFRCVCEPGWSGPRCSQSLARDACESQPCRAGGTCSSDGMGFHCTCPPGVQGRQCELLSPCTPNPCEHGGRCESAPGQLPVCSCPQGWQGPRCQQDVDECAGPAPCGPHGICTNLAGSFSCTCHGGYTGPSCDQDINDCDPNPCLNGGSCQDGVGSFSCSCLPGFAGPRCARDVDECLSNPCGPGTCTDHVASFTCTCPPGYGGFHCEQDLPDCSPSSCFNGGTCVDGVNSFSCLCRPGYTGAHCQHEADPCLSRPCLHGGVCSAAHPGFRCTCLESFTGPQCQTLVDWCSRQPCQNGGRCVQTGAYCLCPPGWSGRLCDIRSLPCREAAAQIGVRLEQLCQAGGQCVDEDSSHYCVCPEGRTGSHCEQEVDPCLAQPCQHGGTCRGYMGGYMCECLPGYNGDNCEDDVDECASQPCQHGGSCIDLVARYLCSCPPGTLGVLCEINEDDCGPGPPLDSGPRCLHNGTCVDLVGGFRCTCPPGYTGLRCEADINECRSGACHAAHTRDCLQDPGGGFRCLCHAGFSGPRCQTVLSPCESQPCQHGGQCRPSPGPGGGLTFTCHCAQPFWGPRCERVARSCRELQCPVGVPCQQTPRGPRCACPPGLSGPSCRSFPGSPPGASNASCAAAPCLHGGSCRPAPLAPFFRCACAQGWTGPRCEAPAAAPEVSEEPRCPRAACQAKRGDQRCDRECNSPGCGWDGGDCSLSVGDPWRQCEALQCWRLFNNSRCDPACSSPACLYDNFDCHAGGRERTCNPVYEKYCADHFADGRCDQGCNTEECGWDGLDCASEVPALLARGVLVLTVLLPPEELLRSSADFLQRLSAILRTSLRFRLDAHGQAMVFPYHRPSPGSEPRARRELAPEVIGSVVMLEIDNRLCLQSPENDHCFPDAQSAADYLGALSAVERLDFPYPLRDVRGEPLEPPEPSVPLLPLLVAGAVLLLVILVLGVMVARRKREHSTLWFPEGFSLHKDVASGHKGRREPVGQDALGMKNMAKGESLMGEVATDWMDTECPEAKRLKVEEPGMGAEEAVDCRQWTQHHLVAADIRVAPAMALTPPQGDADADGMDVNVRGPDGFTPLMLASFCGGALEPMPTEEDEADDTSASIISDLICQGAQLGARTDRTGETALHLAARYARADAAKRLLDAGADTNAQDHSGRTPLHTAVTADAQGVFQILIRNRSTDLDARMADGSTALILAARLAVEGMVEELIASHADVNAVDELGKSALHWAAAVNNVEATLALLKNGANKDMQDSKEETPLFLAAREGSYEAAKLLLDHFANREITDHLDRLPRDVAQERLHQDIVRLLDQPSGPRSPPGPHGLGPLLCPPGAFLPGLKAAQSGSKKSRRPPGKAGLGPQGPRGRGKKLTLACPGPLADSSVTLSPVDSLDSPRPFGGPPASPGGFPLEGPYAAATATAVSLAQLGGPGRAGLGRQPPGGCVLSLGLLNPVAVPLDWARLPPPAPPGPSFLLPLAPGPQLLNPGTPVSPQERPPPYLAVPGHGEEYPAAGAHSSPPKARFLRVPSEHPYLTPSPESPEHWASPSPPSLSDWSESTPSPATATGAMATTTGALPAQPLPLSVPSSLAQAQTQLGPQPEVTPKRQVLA

Turning to `C=CCNC(=O)[C@@H]1[C@H]2C(=O)O[C@H](c3ccccc3)[C@H](c3ccccc3)N2[C@H](c2ccccc2OCCO)[C@@]12C(=O)Nc1ccc(C#CCC(C(=O)OC)C(=O)OC)cc12`, the composite z-score was 1.45 in [1]; 1.77 in [5]; -0.366 in [7]; 0.0639 in assay [8]; 1.07 in [9]; -0.24 in assay [10]. Also, the composite z-score in assay [11] is 1.66; in assay [12], -0.319; in [13] it was -0.604; in [15] it was 0.395; in [16] it was 1.03; in assay [17] it was -0.114. In addition, the composite z-score turned out to be 0.276 in assay [18], 0.0965 in assay [19] and 0.482 in assay [20]. For the same compound, the z-score in [2] is 1.13 (inactive); in assay [3], 1.19 (inactive); in assay [4] it was 3.72 (inactive); in assay [6], -0.736 (inactive); in assay [14], -3.31 (inactive).

For the compound `CCCNC(=O)[C@@]1(Sc2ccc(C)cc2)CC(=O)N(C2Cc3ccccc3C2)[C@@H]1c1ccc(CO)cc1I`, the composite z-score in [1] was 0.918; in assay [5] it was 1.28; in assay [7], -0.0321; in assay [8], -0.287; in [9], -0.0184; in assay [10] it was -0.126. The composite z-score in assay [11] was 0.401; in assay [12], 0.551; in assay [13], 0.7; in assay [15], -0.189; in [16], -0.0794; in [17], -0.172. Moreover, the composite z-score in [18] is -0.268; in [19] it was -0.236; in assay [20] it was 1.04. The z-score in assay [2] was -0.452 (inactive); in assay [3], -1.32 (inactive); in assay [4] it was 1.21 (inactive); in assay [6], 0.761 (inactive); in [14], -0.272 (inactive).

`CC1CC/C=C\[C@H]2OC34C=CCN(C(C)C)C(=O)[C@H]3N(CCO)C(=O)[C@@H]4C2C(=O)O1` (stereo not given in full): the composite z-score in [1] was -0.138; in [5] it was -0.021; in assay [7], -0.159; in assay [8] it was -1.87; in [9] it was -0.355; in assay [10] it was -0.281. The composite z-score in assay [11] was 0.501; in assay [12], -0.163; in assay [13], 0.701; in assay [15] it was -0.309; in [16] it was -0.979; in assay [17], -1.29. Besides, the composite z-score is -1.28 in assay [18], -1.28 in assay [19] and -0.372 in assay [20]. The z-score in [2] was 0.114 (inactive); in assay [3] it was -0.486 (inactive); in assay [4], 0.323 (inactive); in [6], 1.48 (inactive); in [14], 0.459 (inactive).

With `COc1ccc([Si](C)(C)[C@@H]2[C@@H](CCO)O[C@]3(C(=O)N(Cc4ccccc4)c4ccc(N5CCOC5=O)cc43)[C@H]2C)cc1`, the composite z-score in assay [1] was 1.51; in assay [5], 1.78; in assay [7] it was -0.0722; in assay [8], 0.446; in assay [9] it was 0.693; in assay [10], -0.14. The composite z-score in assay [11] was 1.54; in [12], 0.0274; in assay [13], -0.0546; in assay [15], 0.24; in [16], 0.624; in [17] it was 0.254. Further, the composite z-score in [18] amounted to 0.637; in [19], 0.406; in assay [20], 0.729. For the same compound, the z-score was 2.55 (inactive) in [2]; -0.522 (inactive) in [3]; 17.5 (active) in [4]; 1.44 (inactive) in assay [6]; -1.64 (inactive) in [14].

On to `CCCC=C(CCC)[C@@H](NC(=O)C(C)(C)C)c1ccc(C(=O)OC)cc1`, for which the composite z-score in assay [1] is 0.0225; in assay [5] it was 3.12; in assay [7] it was 0.498; in [8], -0.383; in [9], 0.803; in assay [10] it was -0.0023. Also, the composite z-score was -0.0973 in [11]; 1.13 in assay [12]; 1.06 in assay [13]; -0.129 in assay [15]; -0.107 in assay [16]; -0.0375 in assay [17]. In addition, the results for the composite z-score in [18], in assay [19] and in assay [20] were 0.11, -0.58 and 0.757, respectively. The z-score in [2] is 0.647 (inactive); in [3], 1.51 (inactive); in [4], 1.68 (inactive); in [6] it was -0.447 (inactive); in assay [14], -0.58 (inactive).
